# Source: PubChem BioAssay (NCI)
# The panel holds about 83,000 compounds, 20% with a hit somewhere; the sample as a whole holds those more often.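 Results are percent growth after 48 hours of single-concentration exposure. 100 means growth as in untreated cells, lower positive values show inhibition; negative values down to -100 show cell death.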 Calls of active or inactive are those of the source. How the source made its calls: active means growth percent below 10; inactive means the rest.
# Tested on: IGROV1 ovarian
# Experiment: NCI-60 one-dose screen, 48 h (100 = growth as untreated, 0 = no growth, -100 = all killed)
# Settings: 10 µM unless noted
row,SMILES,growth
1,NC(=O)N1CCOCC1,113% (inactive)
2,N#Cc1ccc(OC(=O)Nc2c(Cl)cc(Cl)cc2Cl)cc1,98.7% (inactive)
3,CCOC(=O)/C(C)=C\c1ccc(OC)c(OC)c1,105% (inactive)
4,O=S(Cc1ccccc1)/C(=C/NC(=S)Nc1ccccc1)c1ccccc1 (configuration not stated),97.6% (inactive)
5,C/C(=N\O)c1ccccn1,110% (inactive)
6,CC(C)NC(=O)OCc1c(COC(=O)NC(C)C)c(-c2ccc(Cl)cc2)n2c1CCC2,70.3% (inactive)
7,CC(=O)NNC(=S)/N=C\C(C(=O)c1ccccc1)=C(/O)c1ccccc1,95% (inactive)
8,C=CCS(C)(=O)=O,112% (inactive)
9,O=C(NCc1ccccc1)c1cccc([N+](=O)[O-])c1,101% (inactive)
10,c1ccc(-c2ccc3ccccc3c2)cc1,85.3% (inactive)
11,Cc1ccccc1NC(=O)Oc1ccc(Cl)cc1C(=O)c1ccccc1,101% (inactive)
12,CCC(C)c1c(N)n(S(=O)(=O)c2ccc(C)cc2)oc1=O (configuration not stated),88.7% (inactive)
13,O=Cc1c(O)c2ccccc2[nH]c1=O,104% (inactive)
14,COC(=O)c1ccccc1C(=O)c1c(C)cc(C)cc1C,98.5% (inactive)
15,N=C(N)c1nn(C2OC(CO)C(O)C2O)c2nc[nH]c(=O)c12 (configuration not stated),21.8% (inactive)
16,COc1cccc(C(=O)O)c1OC,99.4% (inactive)
17,O=C(O)c1cc(I)ccc1O,114% (inactive)
18,CC(=O)NNC(=S)N/C=C/c1c(C)ccc([N+](=O)[O-])c1[N+](=O)[O-],109% (inactive)
19,NNc1ncnc2c1ncn2C1OC(CO)C(O)C1O (configuration not stated),66.7% (inactive)

row,SMILES,growth
1,C=CCNC(=S)N/C=C(/C(=O)c1ccccc1)c1ccccc1,106% (inactive)
2,Cc1ccc(C2CCCCC2)cc1Br,101% (inactive)
3,OCCc1ccc(Cl)cc1,104% (inactive)
4,C/C(O)=C(/C=N/C(=S)Nc1ccccc1)C(=O)Nc1ccccc1C,105% (inactive)
5,CC1(C)OC(=O)CC1=O,107% (inactive)
6,CN(C)CCOC(=O)Nc1ccc(Cc2ccc(NC(=O)OCCN(C)C)cc2)cc1,83.2% [100 µM] (inactive)
7,O=c1nc(Nc2cccc(Cl)c2)oc2cc(Cl)oc(=O)c12,12.4% (inactive)
8,OCCNc1ccccc1,110% (inactive)
9,O=C(Oc1ccccc1Cl)c1ccc(Cl)cc1Cl,108% (inactive)
10,COc1cc(OC)c2cc(C(=O)c3ccc(C#N)cc3)c(=O)oc2c1,104% (inactive)
11,CC(C)C1CCC(C)C(O)C1 (configuration not stated),104% (inactive)
12,O=C(NC1CCCCC1)c1ccc(Cl)cc1,103% (inactive)
13,O=C1C=Cc2ccccc2/C1=C/c1[nH]c(=O)[nH]c1O,33.2% (inactive)
14,NC(CO)(CO)c1ccccc1,104% (inactive)
15,Nc1cc(N)ncn1,101% (inactive)
16,S=C(Sc1ccc(Cl)cc1)Sc1ccc(Cl)cc1,-49.8% (active)
17,CCOc1ccc(C(=O)O)cc1,113% (inactive)
18,COc1cccc(C(=O)NNC(=O)c2cccc3ccccc23)c1,131% (inactive)
